Results taken from PubChem BioAssay.
Activity calls are given as the source filed them. Unless noted, no rule for the calls is given here.

What was measured:
[1] = compound effects on lung adenocarcinoma cell viability – A549, calcein-AM fluorescence, 48 h, basal, profiling panel (AID 1162); settings: higher = more signal; also: test concentration not given here
[2] = compound effects on differentiated 3T3-L1 adipocyte viability – cell-based, 3T3-L1 adipocytes, calcein-AM fluorescence, 48 h, basal, profiling panel (AID 1163); settings: 3T3-L1 adipocytes viability, higher = more signal; also: test concentration not given here
[3] = compound effects on hepatocellular carcinoma cell viability – HepG2, calcein-AM fluorescence, 48 h, basal, profiling panel (AID 1164); settings: higher = more signal; also: test concentration not given here
[4] = compound effects on multiple myeloma cell viability – MM1S, calcein-AM fluorescence, 48 h, basal, profiling panel (AID 1165); settings: higher = more signal;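 also: viability of MM1S multiple myeloma cells under basal unstimulated conditions; test concentration not given here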
[5] = calcein-AM signal in unstimulated myeloma cells – cell-based, calcein-AM fluorescence, 48 h, PK04 Diversity Set, profiling panel (AID 1166); settings: RPMI8226 myeloma viability, higher = more signal;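 also: cells grown under basal conditions without added stimulus; test concentration not given here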
[6] = JC-1 mitochondrial signal, unstimulated HepG2 cells – cell-based, JC-1 fluorescence, 24 h, 100 nL compound, profiling panel (AID 1167); settings: HepG2 mitochondrial potential, higher = more signal; also: test concentration not given here
[7] = JC-1 mitochondrial signal, unstimulated adipocytes – cell-based, JC-1 fluorescence, 3T3-L1 adipocytes, 24 h, 100 nL compound, profiling panel (AID 1168); settings: JC-1 mitochondrial fluorescence, higher = more signal, called active from +8 up or from −8 down; also: test concentration not given here
[8] = JC-1 mitochondrial signal, unstimulated myeloma cells – cell-based, JC-1 fluorescence, RPMI8226, 24 h, 100 nL compound, profiling panel (AID 1169); settings: JC-1 mitochondrial potential fluorescence, higher = more signal; also: test concentration not given here
[9] = JC-1 mitochondrial signal, unstimulated MM1S myeloma – cell-based, JC-1 fluorescence, 24 h, 100 nL compound, profiling panel (AID 1170); settings: MM1S mitochondrial potential, higher = more signal; also: test concentration not given here
[10] = resazurin metabolic signal in A549 cells – cell-based, resazurin fluorescence, 24 h, PK04 Diversity Set, profiling panel (AID 1171); settings: A549 viability, higher = more signal, called active from +8 up or from −8 down; also: test concentration not given here
[11] = resazurin metabolic signal in HepG2 cells – cell-based, resazurin fluorescence, 24 h, PK04 Diversity Set, profiling panel (AID 1172); settings: HepG2 viability, higher = more signal; also: test concentration not given here
[12] = budding yeast growth changes without added modifier – OD600, strain BY4716, 24 h, basal condition, primary screen (AID 1173); settings: S. cerevisiae BY4716 growth, OD600, 24 h; higher = more signal, called active from +8 up or from −8 down
[13] = viability profiling in MM1S myeloma cells – cell-based, resazurin fluorescence, basal, 24 h, PK04 Diversity Set, profiling panel (AID 1174); settings: higher = more signal, called active from +8 up or from −8 down; also: test concentration not given here
[14] = biological target: Dihydroorotate dehydrogenase (quinone), mitochondrial (Plasmodium falciparum (isolate 3D7)) (UniProt Q08210); assay: inhibition of P. falciparum DHODH – biochemical, C-terminal His tag, absorbance 600 nm, primary screen (AID 1175); settings: PfDHODH enzyme, DCIP absorbance 600 nm; higher = more signal, called active from +8 up or from −8 down;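 also: recombinant parasite enzyme with a five histidine tag at its C terminus; test concentration not given here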
[15] = inhibition of PAO1 biofilm formation – strain PAO1, LB-PBS medium, absorbance 600 nm, primary screen (AID 1176); also: test concentration not given here; settings: P. aeruginosa PAO1 growth/biofilm, A600, 12 h; higher = more signal
[16] = growth modulation of vineyard yeast isolate – strain RM11-1a, OD600, basal, 24 h, primary screen (AID 1177);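 also: cultures grown under basal conditions with no added stressor; test concentration not given here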; settings: S. cerevisiae RM11-1a growth, OD600, 24 h; higher = more signal, called active from +8 up or from −8 down
[17] = growth of efflux-deficient E. coli DRC39 – strain DRC39, OD650, 24 h, E. coli filamentation inducers, primary screen (AID 1178);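 also: growth measured as culture turbidity by optical density at 650 nm; test concentration not given here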; settings: E. coli DRC39 acrAB, higher = more signal, called active from +8 up or from −8 down
[18] = growth of efflux-deficient E. coli DRC39 – strain DRC39, OD650, 48 h, E. coli filamentation inducers, primary screen (AID 1179);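 also: screen aims at cell division blockers that make cells filament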; settings: E. coli DRC39 delta-acrAB growth, higher = more signal, called active from +8 up or from −8 down
[19] = viability profiling in RPMI8226 myeloma cells – cell-based, resazurin fluorescence, basal, 24 h, PK04 Diversity Set, profiling panel (AID 1180); settings: higher = more signal;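 also: RPMI8826 multiple myeloma cell line at 5000 cells per well; test concentration not given here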
[20] = biological target: E3 ubiquitin-protein ligase XIAP (Homo sapiens) (UniProt P98170); assay: small molecules binding XIAP protein – biophysical, small-molecule microarray, fluorescence 635 nm, primary screen (AID 1181); settings: higher = more signal;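 also: score merges 667 nm emission and signal to noise over triplicate slides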
Sequence of E3 ubiquitin-protein ligase XIAP (Homo sapiens) (P98170 whole entry, looked up): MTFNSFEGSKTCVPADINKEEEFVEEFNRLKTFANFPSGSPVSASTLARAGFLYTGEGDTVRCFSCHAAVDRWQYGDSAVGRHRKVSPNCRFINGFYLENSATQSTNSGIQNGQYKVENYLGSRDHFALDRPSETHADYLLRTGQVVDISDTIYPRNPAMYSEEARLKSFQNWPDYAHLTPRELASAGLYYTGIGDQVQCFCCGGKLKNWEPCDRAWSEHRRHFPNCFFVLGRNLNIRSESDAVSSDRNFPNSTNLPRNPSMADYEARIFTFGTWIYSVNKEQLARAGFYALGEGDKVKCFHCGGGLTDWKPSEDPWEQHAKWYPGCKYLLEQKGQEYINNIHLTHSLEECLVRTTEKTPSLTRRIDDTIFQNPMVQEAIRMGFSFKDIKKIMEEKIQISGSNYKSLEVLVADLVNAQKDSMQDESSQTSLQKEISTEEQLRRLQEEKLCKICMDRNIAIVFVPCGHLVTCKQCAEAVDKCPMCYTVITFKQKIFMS

Sequence of Dihydroorotate dehydrogenase (quinone), mitochondrial (Plasmodium falciparum (isolate 3D7)) (Q08210 whole entry, looked up): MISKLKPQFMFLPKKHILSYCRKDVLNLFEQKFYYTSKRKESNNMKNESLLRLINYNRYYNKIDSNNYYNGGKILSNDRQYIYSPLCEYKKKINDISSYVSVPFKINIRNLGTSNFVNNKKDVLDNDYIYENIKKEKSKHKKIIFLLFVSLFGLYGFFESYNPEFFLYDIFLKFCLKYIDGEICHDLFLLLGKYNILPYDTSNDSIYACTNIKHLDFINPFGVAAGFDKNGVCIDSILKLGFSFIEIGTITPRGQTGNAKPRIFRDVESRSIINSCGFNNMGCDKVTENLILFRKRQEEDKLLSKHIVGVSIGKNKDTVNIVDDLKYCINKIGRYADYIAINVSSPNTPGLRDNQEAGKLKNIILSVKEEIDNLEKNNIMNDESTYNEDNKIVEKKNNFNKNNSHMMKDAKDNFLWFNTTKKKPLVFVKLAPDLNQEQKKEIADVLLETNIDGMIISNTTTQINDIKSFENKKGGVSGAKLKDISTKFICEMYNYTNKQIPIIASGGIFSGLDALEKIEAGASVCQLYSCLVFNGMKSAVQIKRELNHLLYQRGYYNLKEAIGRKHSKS

SMILES | z-score [1] | z-score [2] | z-score [3] | z-score [4] | z-score [5] | z-score [6] | z-score [7] | z-score [8] | z-score [9] | z-score [10] | z-score [11] | z-score [12] | z-score [13] | composite z-score [14] | z-score [15] | z-score [16] | z-score [17] | z-score [18] | z-score [19] | composite z-score [20]
CN1C(=O)C2C=CC(C(O)C3=C[C@H]4C[C@@H](C3)C4(C)C)N(Nc3ccc([N+](=O)[O-])cc3[N+](=O)[O-])C2C1=O (stereo not given in full) | 0.895 | -0.535 | 0.436 | 0.017 | -0.481 | -0.661 | -1.35 (inactive) | -0.46 | -1.1 | -0.227 (inactive) | -0.241 | 0.473 (inactive) | -0.569 (inactive) | -0.0042 (inactive) | 0.434 (inactive) | 1 (inactive) | -0.146 (inactive) | -0.476 (inactive) | 0.116 | 0.772
CN1C(=O)C2C=CC(C(O)C=Cc3ccc([N+](=O)[O-])cc3)N(N3CCCCC3)C2C1=O (stereo not given) | -1.1 | -1.15 | -0.382 | -0.351 | 0.107 | -1.77 | -1.31 (inactive) | -0.834 | -0.4 | -0.244 (inactive) | -0.559 | -1.42 (inactive) | -1.42 (inactive) | -0.358 (inactive) | 1.01 (inactive) | -0.555 (inactive) | -0.685 (inactive) | -0.397 (inactive) | -1.88 | 0.142
CN1C(=O)C2C=CC(C(O)c3ccc(Br)cc3)N(Nc3ccccc3)C2C1=O (stereo not given) | 0.622 | -0.384 | 1.17 | -0.0257 | -0.119 | -3.16 | -1 (inactive) | 0.0774 | -0.425 | -0.443 (inactive) | 0.0752 | -0.348 (inactive) | -0.26 (inactive) | -0.125 (inactive) | 0.434 (inactive) | 0.732 (inactive) | -0.398 (inactive) | -0.413 (inactive) | 0.296 | -0.0773
[N-]=[N+]=Nc1ccccc1[C@H]1OC(c2ccc(OCCCO)cc2)=N[C@@]1(CCS(=O)(=O)c1ccccc1)C(=O)N1CCOCC1 | 0.412 | -0.0376 | 0.402 | -0.655 | -0.184 | -1.34 | -0.392 (inactive) | -0.666 | -1.47 | -0.913 (inactive) | -0.512 | 0.917 (inactive) | -1.45 (inactive) | 0.499 (inactive) | 1.75 (inactive) | 1.45 (inactive) | 0.713 (inactive) | 0.187 (inactive) | -1.33 | 0.389
NC(=O)[C@]1(Cc2ccccc2)N=C(c2ccc(OCCCO)cc2)O[C@@H]1c1ccccc1 | -0.399 | 0.879 | -0.603 | -0.598 | -1.94 | -1.43 | -0.517 (inactive) | -0.775 | 1.18 | -0.784 (inactive) | -0.3 | -1.06 (inactive) | -1.02 (inactive) | 0.417 (inactive) | 0.246 (inactive) | 0.569 (inactive) | 0.0671 (inactive) | -1.24 (inactive) | -0.189 | 0.16
COc1ccc(C(=O)Nc2cccc(CN3C(=O)[C@@]4(O[C@@H](CC(=O)N5Cc6ccccc6C[C@H]5CO)[C@H]([Si](C)(C)c5ccc(OC)cc5)[C@H]4C)c4ccccc43)c2)cc1 | 0.0601 | 0.778 | -0.446 | -2.57 | -3.06 | 0.851 | 0.862 (inactive) | -0.976 | -1.88 | -0.967 (inactive) | -0.79 | 0.147 (inactive) | -3.05 (inactive) | -4.98 (inactive) | 1.42 (inactive) | 1.91 (inactive) | 0.978 (inactive) | 0.621 (inactive) | -1.99 | -0.0525
O=C1C2C=CC(C(O)C3CC=CCC3)N(n3cnnc3)C2C(=O)N1Cc1ccccc1 (stereo not given) | -0.563 | -0.801 | 0.253 | -0.379 | -0.255 | -0.937 | -0.132 (inactive) | 0.46 | -0.109 | -0.62 (inactive) | -0.854 | 0.0086 (inactive) | -1.16 (inactive) | -0.071 (inactive) | 0.216 (inactive) | -0.363 (inactive) | -1.59 (inactive) | -1.35 (inactive) | -1.45 | 0.38
CCN(CC)c1ccc(N2CC=CC34O[C@@H]5/C=C\CCC(C)OC(=O)C5[C@H]3C(=O)N(CCCCCCO)[C@@H]4C2=O)cc1 (stereo not given in full) | 1.21 | -1.09 | 0.674 | 1.57 | 0.153 | 1.25 | -1.02 (inactive) | 0.0282 | 0.846 | 0.606 (inactive) | -0.105 | -0.0746 (inactive) | 0.384 (inactive) | -0.788 (inactive) | -0.497 (inactive) | 0.251 (inactive) | 1.37 (inactive) | 1.59 (inactive) | 1.56 | -0.0545
